Measured potencies and affinities stand elsewhere. The source made the active and inactive calls.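 The calls were made as follows: active = signal drop at all three exposure times, half-maximal concentration at most twice the top valid dose; inconclusive = exposure times give differing calls; inactive = inactive at every exposure time.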
Assay: LOX IMVI melanoma cell viability loss, dose response, HRAS target identification, CellTiter-Glo ATP luminescence, 8/24/48 h, dry powder (AID 720602)

| Compound | outcome |
| --- | --- |
| CCC(=O)N(c1ccc(OC)c(Cl)c1)C(C(=O)NCCc1ccccc1)c1cccs1 (configuration not stated) | inactive |
| Cc1onc(C(=O)N2CCN(C(c3ccncc3)c3ccncc3)CC2)c1[N+](=O)[O-] | inactive |
